# esBAF inh = Bmi1 luciferase reporter increase in mESCs, primary screen, esBAF inhibitor project, mouse ES cells, Bmi1 luciferase knock-in, single point. 24 h; 100% = twice the neutral-well signal. reporter increase, % at 12.5 µM. 2% of 350,000 active; in the data active means activation above about 40%;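 further: 0% = median of the plate's neutral control wells and 100% = double that signal; a rise in the Bmi1 reporter signal indicates esBAF inhibition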
# dFosB activator = activators of delta FosB homodimer, primary screen, biochemical, fluorescence polarization, TAMRA-CDK5 oligo, single point; purified delta FosB; percent of positive-control signal above neutral wells; activation, % at 25 µM; 0.99% of 340,000 active;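 active means mean activation above about 17%, with every replicate also reaching it, limit read from the data, passing the limit was not always enough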
# CDK5 p35 inh = inhibitors of human CDK5/p35 kinase, primary screen, biochemical, single concentration; 0.01% of 330,000 active; Recombinant CDK5/p35, ADP-Glo luminescence, 60 min; inhibition, % at 10 µM;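 active means highest replicate inhibition of at least 50% and at least 75% of replicates reaching 50%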;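 further: plate controls were DMSO neutral control for no effect and GW8510 at 10 µM for full effect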
# DYRK1A inh = rat Dyrk1A kinase inhibitors, primary screen, biochemical, single point, plate reader. Dual specificity tyrosine-phosphorylation-regulated kinase 1A (Rattus norvegicus), Q63470. ADP-Glo luminescence, NFATc1 peptide. inhibition, % at 12.5 µM. 0.43% of 310,000 active; in the data active means inhibition above about 50%;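 further: plate controls were vehicle with enzyme for no effect and no enzyme for full effect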
# Rtt109 HAT inh = inhibitors of C. albicans Rtt109/Vps75 HAT, primary screen, biochemical, ThioGlo CoA-SH fluorescence, plate reader; purified Rtt109/Vps75, 4 h; 0.16% of 330,000 active; inhibition, % at 34.9 µM; Histone acetyltransferase RTT109 (Candida albicans (strain SC5314 / ATCC MYA-2876)), …;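 active means inhibition of at least 50% in every replicate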
# Target sequence (Q5AAJ8 whole entry, looked up): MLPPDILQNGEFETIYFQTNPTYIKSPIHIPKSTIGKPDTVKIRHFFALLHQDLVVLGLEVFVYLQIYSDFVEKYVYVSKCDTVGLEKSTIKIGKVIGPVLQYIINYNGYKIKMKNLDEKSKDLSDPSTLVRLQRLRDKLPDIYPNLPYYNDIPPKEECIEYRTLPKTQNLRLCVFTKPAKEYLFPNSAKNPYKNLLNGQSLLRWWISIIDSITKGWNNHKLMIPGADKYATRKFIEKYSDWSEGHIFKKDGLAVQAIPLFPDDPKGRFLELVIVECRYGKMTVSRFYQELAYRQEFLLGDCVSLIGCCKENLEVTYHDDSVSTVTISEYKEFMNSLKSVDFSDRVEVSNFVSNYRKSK
# SMARCA2 activ = SMARCA2 (BRM) function activators, primary screen, cell-based, luminescence, high throughput | activation, % at 9.1 µM | MG213 cells, MMTV-luciferase reporter, dexamethasone, overnight | 1% of 370,000 active; in the data active means activation above about 7.8%;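 further: 0% = vehicle wells and 100% = reference activator wells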
# SMARCA2 act conf = SMARCA2 (BRM) function activators, confirmation, cell-based, luminescence, triplicate; shares compounds with SMARCA2 activ; MG213 cells, MMTV-luciferase with dexamethasone, overnight; MG213 cells expressing E1A, Rb sequestered; DMSO wells 0%, reference activator 100%; activation, % at 9.1 µM; 30% of 3,500 active; AID 652260, 2013;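 active means activation above its plate's cutoff, the mean activation of tested wells plus 3 SD, cut at about 7.9% in these data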
# GAL4-VP16 Luc = GAL4-VP16 luciferase reporter activation, counter-screen for SMARCA2 (BRM) activator project, cell-based, pG5luc, luminescence, high throughput | shares compounds with SMARCA2 activ | HEK293 GAL4-VP16 pG5luc reporter; scaled: DMSO wells 0%, SAHA wells 100% | activation, % at 9.1 µM | 41% of 3,500 active | AID 686939, 2013;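 active means activation above the solvent-only control well mean plus 3 SD, averaged across control plates, cut at about 5.2% in these data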
# Numbers without * were called inactive; ? = inconclusive; . = not tested or not shown. An excerpt weighted towards active compounds, which were near 3.2% of everything screened.
SMILES,esBAF inh,dFosB activator,CDK5 p35 inh,DYRK1A inh,Rtt109 HAT inh,SMARCA2 activ,SMARCA2 act conf,GAL4-VP16 Luc
Cc1cc(C)n2nc(-c3cccc(Br)c3)cc2n1,?,-20,1,8,6,4,.,.
Cc1ccc(S(=O)(=O)Nc2cc(=O)[nH]c(SCc3ccc(Cl)cc3)n2)cc1,.,-2,0,-6,-6,-2,.,.
CC(=O)C1=C(S(=O)(=O)c2ccc(C)cc2)CS(=O)(=O)C1,.,-3,2,-3,?,9.1*,15*,2
CC(=O)C(Cl)C(=O)Nc1ccccc1 (configuration not stated),-9,0,0,-4,21,8.5*,-14,0
CCOC(=O)c1nn(-c2ccc(Cl)cc2)c2nnc(Cc3ccccc3)c(=O)n12,.,0,-1,1,15,12*,-2,0
CC(=O)c1ccc(NC(=O)c2ccc([N+](=O)[O-])o2)cc1,26,4,2,9,-1,9.4*,19*,4
CCN(CC)C(=O)CN(C#N)c1nc(OC)nc(N(C)C)n1,2,-4,1,-2,5,8.9*,0,0
Cc1cccc(-n2nnnc2SCC(=O)c2cc(C)n(CC3CCCO3)c2C)c1 (configuration not stated),19,-5,-3,0,5,-1,.,.
COc1cc2c(cc1NC(=O)c1ccco1)CCCC2,76*,6,6,6,-3,10*,7.9*,11*
O=C(c1cc(COc2ccc(F)cc2Cl)on1)N1CCCCCCC1,25,-8,.,.,-2,-2,.,.
C[C@@H]1CCCCO[C@@H](CN(C)S(C)(=O)=O)[C@@H](C)CN([C@H](C)CO)C(=O)c2cc(NS(=O)(=O)c3cccs3)ccc2O1,-2,.,.,.,.,.,.,.
Nc1c(N)c2ccccc2oc1=O,12,-3,0,4,0,-3,.,.
Cc1noc(NS(=O)(=O)c2ccc(N/C=C\C(=O)c3ccc(F)cc3)cc2)c1C,.,1,1,26,33,10*,5,1
CC(C)N1C(=O)S/C(=C\c2ccc(-c3ccc(Cl)c(C(=O)O)c3)o2)C1=O,48*,1,0,.,1,15*,12*,13*
COc1ccc(/C=N/NC(=O)c2ccc(COc3ccccc3Cl)o2)c(OC)c1C,.,-12,1,-5,4,-2,.,.
COc1ccc(C(=O)N=c2sc3c(C)ccc(OC)c3n2C)cc1OC,36,4,3,9,7,6,.,.
Cc1ccc(NC(=O)CN2CCCC2)cc1,4,7,0,2,0,-1,.,.
CCCNC(=O)C[C@H]1CC[C@H]2[C@@H](COc3ccc(NC(=O)c4cc(F)cc(F)c4)cc3C(=O)N2C)O1,3,.,.,.,.,.,.,.
c1cc2ccc3ccc(-n4cnnn4)c4ccc(c1)c2c34,.,25*,0,17,-19,8.7*,-2,-1
Cc1c(NC(=O)C2CCCO2)cccc1[N+](=O)[O-] (configuration not stated),.,-1,0,-3,6,9.5*,2,0
CC(=Nc1ccc(C)cc1C)c1sc2ccccc2c1O,.,-5,0,7,.,15*,2,11*
C=CCc1cc(Cl)ccc1OCCNCCCOC,.,-1,1,.,-4,11*,-2,0
C[C@@H]1CN([C@@H](C)CO)C(=O)c2cc(C3=CCCC3)cnc2O[C@H]1CN(C)C(=O)c1ccncc1,-2,.,.,.,.,.,.,.
O=C1C(C=NCCCN2CCCC2=O)=C(O)c2ccccc21,27,1,2,15,3,8.5*,7,5.7*
CCOC(=O)C1(Cc2ccccc2)C(=O)Nc2ccccc21 (configuration not stated),.,0,3,-1,1,-1,.,.
SMILES,esBAF inh,dFosB activator,CDK5 p35 inh,DYRK1A inh,Rtt109 HAT inh,SMARCA2 activ,SMARCA2 act conf,GAL4-VP16 Luc
COc1ccccc1C(=O)OCCc1ccccc1,78*,6,2,-3,8,11*,7,6.5*
O=C(CN1C(=O)CSC1=O)Nc1ccccc1N1CCOCC1,-1,-2,1,-7,4,9.8*,-2,0
COc1cccc(/C=N/N2CCOCC2)c1O,.,-2,6,3,-14,10*,4,3
O=C(Cc1ccccc1F)Nc1ccc2c(c1)CCC2,72*,5,0,15,-6,12*,4,6.6*
CCCNC(=O)N[C@@H]1C=C[C@H](CC(=O)NCCc2ccccc2)O[C@@H]1CO,1,.,.,.,.,.,.,.
Cc1ccc(S(=O)(=O)N[C@H]2CC[C@@H](CC(=O)NCCN3CCCCC3)O[C@@H]2CO)cc1,1,.,.,.,.,.,.,.
C[C@H](CO)N1C[C@H](C)[C@@H](CN(C)C(=O)Nc2ccc(C(F)(F)F)cc2)OCCCC[C@H](C)Oc2ccc(NC(=O)C3CCCCC3)cc2C1=O,0,.,.,.,.,.,.,.
O=C(Nc1ccc2cccnc2c1)c1ccc(Br)cc1,29,-12,1,-4,6,1,.,.
C[C@@H]1CN([C@H](C)CO)C(=O)c2cc(NC(=O)Cc3ccccc3)ccc2O[C@@H](C)CCCCO[C@@H]1CN(C)S(=O)(=O)c1cccs1,-3,.,.,.,.,.,.,.
COc1ccc(-c2nc(SCC(=O)Nc3cc(C)on3)n[nH]2)cc1,-5,-7,0,2,1,.,.,.
CS(=O)(=O)c1ccc(C(=O)OCC(=O)NCc2cccs2)cc1[N+](=O)[O-],12,-2,0,.,1,12*,-14,2
Cc1ccc(NC(=O)Nc2cccc3ccccc23)cc1,29,6,0,-2,-1,-1,.,.
Cc1noc(C)c1NC(=O)N[C@@H]1CC[C@H](CC(=O)NCCCN(C)C)O[C@H]1CO,-3,.,.,.,.,.,.,.

# Screening data (PubChem BioAssay)
